The source made the active and inactive calls. Unless noted, how the calls were made is not given here.

In PubChem BioAssay one finds z-score and composite z-score data, which are given here for 6 compounds.

Test [1] is described as follows: HepG2 liver cancer cell viability effects, profiling panel, resazurin fluorescence, 24 h, PK04 Diversity Set (AID 1172). The settings on record: higher = more signal.
Test [2] can be described thus: basal S. cerevisiae growth modulation, no modifier, primary screen, OD600, strain BY4716, 24 h, basal condition (AID 1173). The settings on record: OD600, 24 h, higher = more signal, called active from +8 up or from −8 down.
Test [3] in a line: MM1S myeloma cell viability, profiling panel, resazurin fluorescence, basal, 24 h, PK04 Diversity Set (AID 1174). The settings on record: higher = more signal, called active from +8 up or from −8 down.
Test [4] deals with Dihydroorotate dehydrogenase (quinone), mitochondrial (Plasmodium falciparum (isolate 3D7)) (UniProt Q08210). Description: PfDHODH enzyme inhibitors, primary screen, biochemical, C-terminal His tag, absorbance 600 nm (AID 1175).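 Further: recombinant parasite enzyme with a five histidine tag at its C terminus.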 As to conditions: DCIP absorbance 600 nm, higher = more signal, called active from +8 up or from −8 down.
Dihydroorotate dehydrogenase (quinone), mitochondrial (Plasmodium falciparum (isolate 3D7)), sequence (Q08210 whole entry, looked up): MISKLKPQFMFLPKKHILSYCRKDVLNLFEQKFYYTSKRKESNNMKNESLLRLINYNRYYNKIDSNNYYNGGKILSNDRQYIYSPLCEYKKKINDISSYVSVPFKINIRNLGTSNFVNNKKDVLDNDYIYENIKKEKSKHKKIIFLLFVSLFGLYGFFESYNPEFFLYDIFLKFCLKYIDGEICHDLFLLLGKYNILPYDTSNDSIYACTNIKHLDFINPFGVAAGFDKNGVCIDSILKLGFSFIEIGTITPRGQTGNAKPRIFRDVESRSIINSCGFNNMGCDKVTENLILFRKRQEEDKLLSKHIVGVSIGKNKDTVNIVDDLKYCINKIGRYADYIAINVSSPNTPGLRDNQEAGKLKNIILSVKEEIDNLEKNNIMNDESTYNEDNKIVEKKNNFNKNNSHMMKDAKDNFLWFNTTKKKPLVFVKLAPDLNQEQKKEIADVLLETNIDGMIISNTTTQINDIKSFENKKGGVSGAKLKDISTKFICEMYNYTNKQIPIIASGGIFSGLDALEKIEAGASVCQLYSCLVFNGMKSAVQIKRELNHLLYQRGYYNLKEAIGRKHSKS
A short description of test [5]: P. aeruginosa biofilm formation inhibitors, primary screen, strain PAO1, LB-PBS medium, absorbance 600 nm (AID 1176). The settings on record: P. aeruginosa PAO1 growth/biofilm, A600, 12 h; higher = more signal.
Test [6] can be described thus: S. cerevisiae RM11-1a growth modifiers, primary screen, strain RM11-1a, OD600, basal, 24 h (AID 1177).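 Further: cultures grown under basal conditions with no added stressor.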 The settings on record: OD600, 24 h, higher = more signal, called active from +8 up or from −8 down.
Test [7] can be described thus: E. coli acrAB mutant growth effects, primary screen, E. coli filamentation inducers, strain DRC39, OD650, 24 h (AID 1178).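 Further: growth measured as culture turbidity by optical density at 650 nm.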 As to conditions: higher = more signal, called active from +8 up or from −8 down.
Test [8] in a line: E. coli acrAB mutant growth effects, primary screen, E. coli filamentation inducers, strain DRC39, OD650, 48 h (AID 1179).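 Further: screen aims at cell division blockers that make cells filament.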 The settings on record: E. coli DRC39 delta-acrAB growth, higher = more signal, called active from +8 up or from −8 down.
Test [9] can be described thus: RPMI8226 myeloma cell viability, profiling panel, resazurin fluorescence, basal, 24 h, PK04 Diversity Set (AID 1180).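 Further: RPMI8826 multiple myeloma cell line at 5000 cells per well.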 As to conditions: higher = more signal.
Test [10] has as its target E3 ubiquitin-protein ligase XIAP (Homo sapiens) (UniProt P98170). Description: XIAP binders, primary screen, biophysical, small-molecule microarray, fluorescence 635 nm (AID 1181).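 Further: score merges 667 nm emission and signal to noise over triplicate slides.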 As to conditions: small-molecule microarray binding, higher = more signal.
The subject of test [11] is XIP peptide (Xip251-270) binding. Description: small-molecule binders of XIP peptide, primary screen, biochemical, small-molecule microarray, fluorescence 635/667 nm, 0.1 µg/mL protein (AID 1182). The settings on record: fluorescent protein binding, 635 nm, higher = more signal, called active from +8 up or from −8 down.
The next test deals with XIP peptide (Xip251-270). The test can be described thus: small-molecule binders of XIP peptide, primary screen, biochemical, small-molecule microarray, fluorescence 635/667 nm, 0.5 µg/mL protein (AID 1183). The settings on record: small-molecule microarray binding, fluorescence 635 nm; higher = more signal.
The nature of test [12]: Plasmodium falciparum growth inhibition, primary screen, strain 3D7, DAPI fluorescence, 100 nL (AID 1184).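 Further: parasites grown inside human red blood cells in medium with human serum.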 The settings on record: P. falciparum 3D7 growth, 3 d, higher = more signal.
Test [13] deals with Homeobox protein Hox-A13 (Mus musculus) (UniProt Q62424). The test can be described thus: inhibitors of HoxA13-DNA binding, primary screen, biochemical, fluorescence polarization, labeled oligonucleotide (AID 1185). As to conditions: 15 min, higher = more signal, called active from +8 up or from −8 down.
Homeobox protein Hox-A13 (Mus musculus), sequence (Q62424 whole entry, looked up): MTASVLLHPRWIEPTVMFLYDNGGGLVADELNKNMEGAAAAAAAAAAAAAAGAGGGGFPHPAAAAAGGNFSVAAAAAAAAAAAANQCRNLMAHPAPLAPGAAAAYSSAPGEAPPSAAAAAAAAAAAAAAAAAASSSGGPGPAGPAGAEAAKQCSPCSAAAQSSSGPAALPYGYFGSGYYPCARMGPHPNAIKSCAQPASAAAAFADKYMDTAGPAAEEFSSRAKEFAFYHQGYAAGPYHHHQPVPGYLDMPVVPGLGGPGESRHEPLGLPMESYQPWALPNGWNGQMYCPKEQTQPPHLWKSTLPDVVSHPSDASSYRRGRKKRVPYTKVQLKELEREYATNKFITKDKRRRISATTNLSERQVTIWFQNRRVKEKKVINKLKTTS
The nature of test [14]: inhibitors of hydroxyurea-induced Chk1 phosphorylation, primary screen, imaging, HeLa, phospho-Chk1 antibody, percent positive cells (AID 1186). As to conditions: hydroxyurea-induced phospho-Chk1 immunofluorescence imaging, higher = more signal.
The nature of test [15]: inhibitors of hydroxyurea-induced Chk1 phosphorylation, primary screen, imaging, HeLa, phospho-Chk1 nuclear intensity (AID 1187). As to conditions: hydroxyurea-induced phospho-Chk1 immunofluorescence imaging, higher = more signal.

E3 ubiquitin-protein ligase XIAP (Homo sapiens), sequence (P98170 whole entry, looked up): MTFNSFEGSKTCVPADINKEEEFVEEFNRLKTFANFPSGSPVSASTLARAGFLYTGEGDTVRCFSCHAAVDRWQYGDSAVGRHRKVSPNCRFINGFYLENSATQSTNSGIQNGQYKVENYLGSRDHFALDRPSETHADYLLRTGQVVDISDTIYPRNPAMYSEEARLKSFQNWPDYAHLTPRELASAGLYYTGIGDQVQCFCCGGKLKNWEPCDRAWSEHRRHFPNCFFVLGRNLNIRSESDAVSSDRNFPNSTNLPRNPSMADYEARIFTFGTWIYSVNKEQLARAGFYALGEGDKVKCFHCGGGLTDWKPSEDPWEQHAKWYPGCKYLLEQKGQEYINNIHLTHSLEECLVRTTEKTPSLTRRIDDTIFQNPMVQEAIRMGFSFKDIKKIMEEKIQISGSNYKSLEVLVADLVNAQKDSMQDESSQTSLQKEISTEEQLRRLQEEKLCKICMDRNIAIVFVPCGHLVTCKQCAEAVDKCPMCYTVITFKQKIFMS

Take `O=C1O[C@H](c2ccccc2)[C@H](c2ccccc2)N2[C@H]1[C@@H](C(=O)N1CCN(c3ncccn3)CC1)[C@]1(C(=O)Nc3ccccc31)[C@H]2c1ccc(O)cc1`: the z-score in test [1] is -0.291; in test [2], 0.688 (inactive); in [3], -0.73 (inactive); in test [5], 0.641 (inactive); in test [6], 2.29 (inactive); in [7] it was 0.179 (inactive). The z-score in [8] is 0.481 (inactive); in test [9] it was -1.2; in [12], -0.976; in [13] it was -1.2 (inactive); in [14], 0.746 (inactive); in test [15], 1.46 (inactive). Further, the composite z-score was 0.447 (inactive) in test [4], -0.13 in test [10], 0.0016 (inactive) in test [11] and 0.458 with XIP peptide (Xip251-270).
On to `CN(C)CCCNC(=O)[C@@H]1c2ccccc2C(=O)N(C2Cc3ccccc3C2)[C@H]1c1ccc(CO)cc1`, for which the z-score in [1] was -0.785; in test [2], -0.944 (inactive); in test [3], 0.0257 (inactive); in [5], 0.444 (inactive); in test [6] it was -0.632 (inactive); in [7], 0.615 (inactive). Further, the z-score in test [8] is 0.597 (inactive); in test [9], 0.461; in test [12], -1.09; in [13], 0.84 (inactive); in test [14], -0.765 (inactive); in [15], -0.961 (inactive). For the same compound, the composite z-score in test [4] was -0.487 (inactive); in test [10], 0.0345; in test [11], -0.233 (inactive); in the test on XIP peptide (Xip251-270), 0.677.
With `COCCOC(=O)N1C(=O)[C@@]2(c3cc(C#CC4(O)CCCCCC4)ccc31)[C@H](C(=O)NC[C@H](O)c1ccccc1)[C@H]1C(=O)O[C@H](c3ccccc3)[C@H](c3ccccc3)N1[C@@H]2c1ccc(O)cc1`, the z-score in test [1] is 0.982; in test [2], -0.598 (inactive); in [3] it was 0.483 (inactive); in test [5], -0.108 (inactive); in test [6], 0.759 (inactive); in test [7] it was 0.0468 (inactive). Moreover, the z-score in test [8] was 0.321 (inactive); in [9], -0.0629; in test [12], -0.44; in [13], -1.8 (inactive); in [14], 0.302 (inactive); in test [15], 0.487 (inactive). Further, the composite z-score was -0.122 (inactive) in [4], -0.131 in test [10], 0.273 (inactive) in [11] and 0.78 in the test with XIP peptide (Xip251-270).
Turning to `Cc1ccc(S[C@]2(C(=O)NCCCN(C)C)CC(=O)N(Cc3ccccc3Cl)[C@@H]2c2ccc(CO)cc2I)cc1`, the z-score is -0.0565 in [1]; -2.11 (inactive) in test [2]; -2.51 (inactive) in test [3]; -0.833 (inactive) in test [5]; 0.995 (inactive) in test [6]; 0.165 (inactive) in test [7]. Also, the z-score in [8] is -0.352 (inactive); in [9] it was -1.5; in test [12], -0.344; in test [13], -1.48 (inactive); in test [14] it was -0.0214 (inactive); in test [15], 0.0301 (inactive). Besides, the composite z-score in test [4] was 0.648 (inactive); in test [10], -0.133; in test [11] it was 0.0919 (inactive); in the test with XIP peptide (Xip251-270), 0.856.
Turning to `CCOC(=O)C1=C[C@@H](C(C)(C)C)N(S(=O)(=O)c2ccc(C)cc2)[C@H]1c1ccccc1Cl`, the z-score in test [1] was -0.421; in [2] it was 1.51 (inactive); in test [3] it was -0.763 (inactive); in test [5], 0.188 (inactive); in test [6], 1.73 (inactive); in test [7], -0.544 (inactive). In addition, the z-score was -0.468 (inactive) in [8]; -1.74 in test [9]; -1.65 in test [12]; 0.649 (inactive) in test [13]; 0.271 (inactive) in test [14]; -0.0709 (inactive) in [15]. Moreover, the composite z-score in test [4] is 0.0477 (inactive); in test [10], 0.227; in test [11], 0.646 (inactive); with XIP peptide (Xip251-270), 0.705.
With `C=CCOC(=O)[C@H]1[C@@H]2C(=O)O[C@@H](c3ccccc3)[C@@H](c3ccccc3)N2[C@@H](c2ccc(OCCOC(=O)[C@@H]3C[C@@H]4C(=O)N[C@@H](Cc5ccccc5)C(=O)N4[C@@H]3c3ccc(O)cc3)cc2)[C@]12C(=O)Nc1ccccc12`, the z-score in test [1] was -0.648; in [2], 1.45 (inactive); in test [3], -0.292 (inactive); in test [5], 3.66 (inactive); in test [6], 0.818 (inactive); in [7] it was -0.631 (inactive). The z-score is -0.282 (inactive) in test [8]; -0.309 in [9]; -1.83 in [12]; 1.86 (inactive) in test [13]; -0.287 (inactive) in test [14]; -0.584 (inactive) in test [15]. The composite z-score in test [4] was -0.139 (inactive); in test [10], 0.144; in test [11], 0.819 (inactive); in the test on XIP peptide (Xip251-270) it was 0.743.
